Ba/F3 V617F tox: reduced viability of JAK2V617F-dependent Ba/F3 cells, primary screen, JAK2V617F inhibitor project, cell-based, Ba/F3 EpoR-JAK2V617F, luminescence | ATP luminescence | inhibition, % at 5.6 µM | actives 1.1% (n = 220,000) | AID 1446, 2008;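 active = inhibition above the campaign mean plus 3 SD over all tested compounds, cut at about 24% in these data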;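 note: cytokine-independent growth of Ba/F3 cells driven by EpoR plus mutant JAK2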
aSyn 5UTR inh: MLPCN primary screen, SNCA 5' untranslated region; AID 1813, 2009; actives 0.82% (n = 300,000); alpha-synuclein 5'UTR reporter, inhibitor activity; inhibition, % (tested at 7.5 µM); in the data active = inhibition above about 60%;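 note: H4 neuroglioblastoma cells stably carrying SNCA 5'UTR luciferase fusion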
APP transl inh: inhibitors of APP translation via 5'UTR reporter, primary screen, APP 5'UTR luciferase, SH-SY5Y cells; SH-SY5Y APP 5'UTR-luciferase reporter, luminescence; inhibition, % at 2 µM; actives 0.82% (n = 190,000);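 active = inhibition above a set limit, derived from the sample mean plus 3 SD, cut at about 45% in these data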
BaF3 parental: parental Ba/F3 cell viability inhibition, counter-screen for JAK2V617F inhibitor project, murine pro-B, CellTiter-Glo luminescence; CellTiter-Glo ATP luminescence; inhibition, % at 5.6 µM; actives 1.1% (n = 220,000);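 active = inhibition above a per-campaign cutoff, the mean inhibition of all tested compounds plus 3 SD, cut at about 27% in these data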
KLF5 inhibitor: KLF5 expression inhibitors, primary screen, DLD-1 cells, luminescence; DLD-1 KLF5 promoter-luciferase reporter; inhibition, % at 5 µM; actives 0.23% (n = 290,000); AID 1700, 2009;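 active = inhibition above a per-plate limit of that plate's mean compound inhibition plus 3 SD, cut at about 60% in these data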;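 note: higher means less KLF5 promoter-driven luciferase light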
IEC-6 cytotox: cytotoxicity in IEC-6 intestinal epithelial cells, primary screen, cytotoxicity control for KLF5 inhibitor project, cell-based, luminescence; IEC-6 cytotoxicity, luminescence viability; inhibition, % at 5 µM; actives 0.78% (n = 290,000); in the data active = inhibition above about 22%
Numbers stand for hits; . = inactive; / = not tested or not shown. Sampled rows, rich in hits. Any-hit rate of the full collection: about 2.2%.

SMILES	Ba/F3 V617F tox	aSyn 5UTR inh	APP transl inh	BaF3 parental	KLF5 inhibitor	IEC-6 cytotox
COC(=O)c1ccccc1NC(=O)C1CC(=O)N(c2ccc(C)cc2)C1 (stereo unspecified)	.	.	.	54	.	.
O=c1c(Cl)c(NCCCO)cnn1-c1nc2ccccc2[nH]1	34	.	.	63	.	.
CCc1nnc(NC(=O)c2ccncc2)s1	.	.	.	.	.	.
O=C(CCCN1C(=O)/C(=C/c2ccccc2Cl)SC1=S)NNC(=O)c1ccc(Cl)cc1	.	64.7	/	.	.	.
COc1cccc(NC(=O)N2CCCC2C(=O)NCc2ccc(Cl)cc2)c1 (stereo unspecified)	/	.	/	/	.	.
Cc1cc(C(=O)NCc2ccc(F)cc2)c2ccccc2n1	/	.	/	/	.	.
O=C(Cc1cccs1)Nc1cccc(C(=O)Nc2ccc(C(=O)O)cc2)c1	.	.	.	.	.	.
Nc1nc(CCl)nc(Nc2ccccc2)n1	.	.	.	.	.	.
C=CCn1c(C)cc(C2=NNC(=Nc3ccc(C)cc3)SC2)c1C	.	.	.	.	.	.
Cc1cccc(N2CCN(C(=O)C3CCN(c4nnc(-n5cccc5)s4)CC3)CC2C)c1 (stereo unspecified)	.	.	.	45.0	.	.
O=C1SCC(c2ccccc2)=NN1Cc1ccccc1	.	.	.	32	.	.
COc1cc(/C=C(\C#N)C(N)=O)ccc1OCc1c(C)no[n+]1[O-]	.	.	/	.	.	.
CN1/C(=C\C=C2/C(=O)Oc3ccccc3C2=O)C(C)(C)c2ccccc21	.	.	.	.	.	.
CCN1CCN(C2=C(NS(=O)(=O)c3ccc(NC(C)=O)cc3)C(=O)c3ccccc3C2=O)CC1	/	.	/	/	.	.
Cc1ccccc1C(=O)Nc1cccc(NC(=O)Cn2cnc3c(=O)n(C)c(=O)n(C)c32)c1	68	.	.	42	.	.
COc1c(N2C[C@@H]3CCCN[C@@H]3C2)c(F)cc2c(=O)c(C(=O)O)cn(C3CC3)c12	/	.	/	/	/	/
O=c1/c(=C\c2cccn2-c2ccccc2)sc2nc3ccccc3n12	.	/	.	.	.	.
COc1ccccc1NC(=O)c1ccccc1C(=O)Nc1ccccc1OC	/	.	/	/	.	.
Cc1ccc(C(=O)NC2CC(C)(C)NC(C)(C)C2)cc1S(=O)(=O)N1CCCCC1	/	.	/	/	/	/
O=C(/C=C/c1ccccc1)N1CCN(CCN2C(=O)c3cccc4cccc(c34)C2=O)CC1	.	.	.	.	.	.
CC[n+]1c(/C=C/N(C)c2ccccc2)oc2ccc(F)cc21	79	.	.	72	.	.
COc1ccc(CCN(C)C(=O)c2cnc(C)cn2)cc1OC	/	.	/	/	.	.
CC(C)(C)CN1CCN(CC#Cc2ccccc2)CC1CCO (stereo unspecified)	/	.	/	/	.	.
CC1=C(C(=O)Nc2cccc(F)c2)C(c2ccsc2)C2=C(CC(C)(C)CC2=O)N1 (stereo unspecified)	81.2	.	60.1	49.2	.	66.7
CCCCC1CCC(c2nc(-c3ccccn3)no2)CC1 (stereo unspecified)	.	97	.	.	.	.
SMILES	Ba/F3 V617F tox	aSyn 5UTR inh	APP transl inh	BaF3 parental	KLF5 inhibitor	IEC-6 cytotox
O=C(Nc1ccc(C2SCCS2)cc1)c1ccccc1	.	.	/	.	.	.
N#Cc1ccc(NC(=O)Nc2ccc(Oc3ccc(NC(=O)Nc4ccc(C#N)cc4)cc3)cc2)cc1	.	73.7	/	.	.	.
CCN(CC)c1ccc(/C=N/Nc2nc3ccccc3[nH]2)c(O)c1	.	84.5	.	.	.	.
Cc1c(NC(=O)COC(=O)C(c2ccc(Cl)cc2)C(C)C)c(=O)n(-c2ccccc2)n1C (stereo unspecified)	.	.	/	96.9	.	.
Cc1ccc(-c2cc[n+](Cc3ccccc3)cc2)cc1	85.2	/	.	73.3	.	.
NNC(=O)c1cc2c(s1)CCCCCC2	.	.	69.7	.	.	.
CN=c1scc(-c2ccccc2Br)n1/N=C/c1ccc[nH]1	.	64	.	.	.	.
CCOc1ccc(OCCn2c(=S)[nH]c3c(N)ncnc32)cc1	.	.	.	.	.	.
Cc1cc(NC(=O)Nc2cccc(Cl)c2)n(-c2ccccn2)n1	/	.	/	/	.	.
CC(C)Nc1ccc(Nc2ccnc3cc4ccccc4cc23)cc1	.	99	/	.	.	.
CCCCNC(=O)c1ccc(Cn2c(=S)[nH]c3c([nH]c4ccc(OC)cc43)c2=O)cc1	.	105	.	.	.	.
